Source: PubChem BioAssay (NCI)
This is part of a sample that, as a whole, favours compounds with a hit. Of some 83,000 tested, about 20% had one in any assay.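 Step 1: grow cells in 96-well plates. Step 2: add test compound at a single concentration. Step 3: incubate 48 h. Step 4: record percent growth.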 The source made the active and inactive calls. Rule for the calls: active = growth percent below 10; inactive = the rest.

Tested on: MDA-MB-468 breast
Test: NCI-60 one-dose screen, 48 h (100 = growth as untreated, 0 = no growth, -100 = all killed)
Conditions: 10 µM unless noted

Row | Compound | growth
1 | COc1ccc(-c2nc(-c3nc4ccc(F)cc4[nH]3)cc3c2[nH]c2ccccc23)cc1 | 40% (inactive)
2 | O=C1c2c[n+](Cc3ccccc3)ccc2-c2nc3ccccc3c3ccnc1c23 | -59.2% (active)
3 | COc1cccc(C(=O)NCCCNc2cc(-c3cn(-c4ccccc4)nc3-c3cccc(OC)c3)ccn2)c1 | 29.1% (inactive)
4 | CC(C)[C@@H]1CC[C@]2(C(=O)NCCCCN=C(N)N)CC[C@]3(C)[C@H](CC[C@@H]4[C@@]5(C)CCC(=O)C(C)(C)[C@@H]5CC[C@]43C)[C@@H]12 | 10.6% (inactive)
5 | Cc1ccc(-c2csc(N/N=C/c3cccs3)n2)cc1 | 65.1% (inactive)
6 | Cc1nc(-c2ccccc2)cc2c(O)c(C(=O)N/N=C/Cc3ccccc3)[nH]c(=O)c12 | 111% (inactive)
7 | COc1ccc(C2NC(=O)C(C#N)c3c2sc2c(F)cccc32)c(OC)c1 (centres undefined) | 24.3% (inactive)
8 | CC1(C)N=C(N)N=C(N)N1c1cccc(CN)c1 | 84.8% (inactive)
9 | CN1CCN(c2cnc(C(=O)Nc3cc(F)cc4cccnc34)cn2)CC1 | 9.54% (active)
10 | O=C1NC(=C(Cl)Cl)/C(=N/S(=O)(=O)N2CCCCC2)N1 | -38% (active)
11 | COc1ccccc1Nc1nc2c(s1)C1=CC[C@H]3[C@@H]4CC[C@H]([C@H](C)CCCC(C)C)[C@@]4(C)CC[C@@H]3[C@@]1(C)CC2 | 113% (inactive)
12 | CCCCCCCCCCCCCC | 110% (inactive)
13 | COc1cc(NCC(O)CN(CC(C)C)CC(C)C)c2ncccc2c1 (centres undefined) | -19.8% (active)
14 | COCCC[C@H]1O[C@@](O)([C@H](C)[C@@H]2CC(OC)C(O)/C=C(C)/C=C(C)/C=C(\C)C(OC3O[C@@H](C)[C@H](O)C(O)[C@@H]3O)C(C)/C=C(C)/C=C(OC)/C=C(\C)C(=O)O2)C(OC)C(O)[C@]1(C)O[C@H]1C[C@@H](O)[C@H](O[C@H]2C[C@](C)(O)[C@H](O)C(C)O2)C(C)O1 (some centres undefined) | 9.61% (active)
